Compound activity: PubChem BioAssay, National Center for Advancing Translational Sciences (NCATS)
KB-V1 MDR tox: kills drug-selected multidrug resistant KB-V1 cells. Potency, µM (top dose mostly 46.1 µM), usual class: cytotoxic. KB-V1 MDR cells viability, CellTiter-Glo, 72 h. 3.4% of 400,000 active; further: on the % scale 0 is the no-effect control and ±100 the full control effect; nearly all actives have a fitted effect of over 60% in size
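Cytotoxicity via CellTiter-Glo luminescence after 72 h compound exposure at 37 degrees C. Cells: drug-selected KB-V1 line, DMEM phenol-red free plus 10% FBS. Compounds tested at multiple concentrations; normalized data fitted to concentration-effect curves.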
HT1080 IDH1KD tx: toxicity to HT-1080 IDH1 knockdown cells (counter line). 2% of 360,000 active. Potency, µM (top dose mostly 46.1 µM), inactives show at the top dose activity, negative = toxicity, most hits filed as cytotoxic. HT-1080 IDH1 knockdown viability, ATP luminescence, 48 h. AID 686971;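 further: 0% = DMSO wells and -100% = cell-free medium wells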
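Viability of IDH1-knockdown HT-1080 fibrosarcoma cells was assessed by CellTiter-Glo after 48 h at 37 °C with titrated compound; concentration-effect curves were classified by fit quality and response size.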
SW480 rereplic: induces DNA re-replication in SW480 colon adenocarcinoma cells | SW480 DNA re-replication, Hoechst DNA content imaging, 48 h | Potency, µM (series often up to 46.1 µM), for inactives: at the highest dose re-replication activation, most hits filed as activators | 1.8% of 340,000 active | AID 624297; further: % of control where 0% means no effect; nearly all actives have a fitted effect of over 55% in size
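Compounds, transferred as 23 nL by pin tool, were incubated with cells for 48 hr; DNA content per nucleus was then quantified by Hoechst staining and fluorescence plate imaging.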
HT1080-NT tox: kills 2HG-producing HT-1080-NT fibrosarcoma cells. HT-1080-NT fibrosarcoma viability, CellTiter-Glo ATP luminescence, 48 h. Potency, µM (titrated, usually from 46.1 µM), for inactives: at the top dose activity, negative = less viability, hits mostly cytotoxic. 1.6% of 360,000 active;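 further: NT is the 2HG producing partner of a matched IDH1 knockdown line; 0% = DMSO-treated cells and -100% = media-only wells without cells; nearly all actives have a fitted effect of over 55% in size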
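Compounds were tested in concentration-response format on HT-1080-NT cells for 48 hours at 37 degrees C. Cell viability came from CellTiter-Glo luminescence; curves were classified by r2, response magnitude and activity.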
KB-3-1 cytotox: kills parental KB-3-1 adenocarcinoma cells. KB-3-1 viability, CellTiter-Glo ATP luminescence, 72 h. Potency, µM (top dose mostly 46.1 µM), most hits filed as cytotoxic. 1.4% of 400,000 active; further: on the % scale 0 is the no-effect control and ±100 the full control effect; nearly all actives have a fitted effect of over 60% in size
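Viability of parental KB-3-1 cells, measured by CellTiter-Glo luminescence, followed a 72 h incubation at 37 °C with pinned compounds in phenol-red-free DMEM containing 10% FBS.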
MCF10A rerep: induces DNA re-replication in MCF 10a normal breast cells; MCF 10A DNA re-replication, Hoechst nuclear intensity, 48 h; Potency, µM (titrated, usually from 46.1 µM), without a hit: at the highest dose activity, positive = re-replication, hits mostly activators; 2.9% of 350,000 active; AID 624296; further: % of control where 0% means no effect; nearly all actives have a fitted effect of over 50% in size
Starred values were filed as active, the others as inactive; i = inactive; ? = inconclusive; nt = no result shown; ! = a repeat was not active. In the library only some 7.9% were active in any assay of this set; here they are far more common. The call rests on the fitted dose curve; in most records, active means well fitted curve in the direction sought with a large enough effect; inconclusive means small, poorly fitted or top-dose-only effect, or another doubt; inactive means no such curve, though single readings can be large; an effect the other way counts as inactive or inconclusive. Potency means the concentration at half of the fitted maximal effect.

SMILES	KB-V1 MDR tox	HT1080 IDH1KD tx	SW480 rereplic	HT1080-NT tox	KB-3-1 cytotox	MCF10A rerep
COc1ccc(NS(=O)(=O)CC23CCC(CC2=O)C3(C)C)cc1 (configuration not stated)	?	4%	-3%	0%	i	6%
Cc1ccc(-c2nonc2NC(=O)c2ccc(F)cc2)cc1C	i	nt	nt	nt	i	nt
O=C(CSc1oc(-c2cccs2)nc1S(=O)(=O)c1ccccc1)Nc1ccc(F)cc1	i	nt	nt	nt	i	nt
O=C1c2c(-c3ccc(Br)cc3)noc2CCN1Cc1cn(Cc2ccccc2)nn1	?	?	nt	?	i	nt
Cc1ccc(C2CC(c3ccccc3)=NN2c2ccccc2)o1 (configuration not stated)	i	9%	15µM*	12%	i	18µM*
COc1ccc(-c2cc3ccc(O)cc3oc2=O)cc1OC	i	?	10µM*	?	i	?
CCOC(=O)C1(C)CCN1C(=O)c1ccc(C(F)(F)F)cc1 (configuration not stated)	i	27%	nt	15%	i	nt
CN(C)c1ccc(C=c2c3ccccc3n3c2cc(-c2ccc(Cl)cc2)[n+]3C)cc1	i	?	?	?	7.3µM*	26%
CCOC(=O)/C=C1\CN(Cc2cc(OC)c(OC)c(OC)c2)S(=O)(=O)c2ccccc21	10µM*!	-10%	1%	?	?	?
O=C(CCNS(=O)(=O)c1ccc(OC(F)(F)F)cc1)Nc1cccc(S(=O)(=O)N2CCCC2)c1	i	-1%	-19%	0%	i	3%
CO[C@H]1CN(C)C(=O)c2cc(NS(=O)(=O)c3ccccc3)ccc2OC[C@@H](C)N(Cc2ccccn2)C[C@@H]1C	i	15%	nt	15%	i	nt
CCCN(Cc1cc2cc(C)ccc2[nH]c1=O)C(=O)c1cccc(Cl)c1	i	nt	nt	nt	?	nt
O=C(Nc1ccc(Cl)cc1C(F)(F)F)C(Sc1nnc(-c2cccs2)o1)c1ccccc1 (configuration not stated)	15µM*	10µM*	nt	?	?	1.6µM*
COC(=O)C[C@H]1C[C@@H]2c3cc(NS(=O)(=O)c4cccc(OC)c4)ccc3O[C@@H]2[C@@H](CO)O1	i	-4%	nt	0%	i	nt
COc1ccc(/C=C2\SC(=S)N(CCCC(=O)N3CCOCC3)C2=O)cc1OC	?	-7%	4%	-1%	?	5%
COc1ccc(F)cc1-c1cc(NC=O)c2ncc(-c3cc(OC)c(OC)c(OC)c3)n2c1	6.5µM*	?	nt	?	?	nt
CCCC(=O)N(C)c1ccc(/C=C2\C=Cc3ccccc32)cc1	i	nt	nt	nt	?	nt
Cc1cc(C)c(C(=O)Nc2ccccc2)c(SCC(=O)Nc2ccc(Br)cc2C)n1	i	nt	nt	nt	i	nt
O=C(Nc1ccccc1)Nc1cccc(C(F)(F)F)c1	i	-1%	0%	0%	i	0%
COCc1[nH]nc2c1C(c1ccnc3ccccc13)C(C#N)=C(N)O2 (configuration not stated)	i	8%	16µM*	-3%	i	?
Cc1ccc2cc(C#N)c(N3CCN(C(=O)c4ccccc4)CC3)nc2c1	i	-7%	?	0%	i	0.58µM*
COc1ccc(C2=CC(c3c(C)nn(-c4ccccc4)c3Cl)n3nnnc3N2)cc1OC (configuration not stated)	21µM*	?	?	?	16µM*	?
NC(=O)Nc1ccc(/C=C2\C=Cc3ccccc32)cc1	i	nt	nt	nt	?	nt
CCOc1cc(C(=O)NC(C)C2CC3CCC2C3)cc(OCC)c1OCC (configuration not stated)	i	26%	-3%	19%	i	13µM*
COc1cccc(CNn2cnnc2)c1OCc1ccc(F)cc1	i	15%	-5%	9%	i	-1%
SMILES	KB-V1 MDR tox	HT1080 IDH1KD tx	SW480 rereplic	HT1080-NT tox	KB-3-1 cytotox	MCF10A rerep
COC(=O)/C(=N/Nc1ccccc1Cl)Sc1nnc(C(O)c2ccccc2)n1-c1ccccc1 (configuration not stated)	i	19%	-9%	21%	i	-2%
CCCCOc1ccccc1C1CC(=O)Nc2cc(OC)c(OC)cc21 (configuration not stated)	i	nt	nt	nt	i	nt
CCc1nn(Cc2cccc(F)c2)c(=O)c2cc3cc(C)ccc3n12	i	nt	nt	nt	i	nt
COc1cccc(CN2CCC2(C)C(=O)Nc2cccc3cccnc23)c1F (configuration not stated)	7.3µM*	13µM*	nt	23µM*	7.3µM*	nt
CC(N)c1csc(Nc2ccc(S(C)(=O)=O)cc2)n1 (configuration not stated)	i	0%	nt	7%	i	nt
COCCNS(=O)(=O)c1ccc(OCC(=O)OC)c(Cl)c1	i	10%	-15%	6%	i	0%
COc1ccc(CCNC(=O)CSc2nc3c(c(=O)n(C)c(=O)n3C)n2C(C)C)cc1OC	i	17%	-4%	9%	i	-2%
O=C(Nc1nc(-c2ccccc2)ns1)c1ccc(Cl)cc1	i	nt	nt	nt	i	nt
Nc1ccc2c(c1)C1(CCC2)NC(=O)NC1=O (configuration not stated)	i	9%	nt	0%	i	nt
O=S(=O)(c1ccc(F)cc1)N1CCN(CC(O)COCc2ccccc2)CC1 (configuration not stated)	21µM*	-2%	-2%	-3%	i	-3%
Cc1ccc(-c2nn(-c3ccccc3)cc2CNCc2ccccc2)cc1	i	23µM*	-10%	16µM*	?	?
CCNC(=O)C1(C)CCN(C(=O)c2cccc(Cl)c2)C1 (configuration not stated)	i	-3%	nt	22%	i	nt
Cc1cc(/C=C2\SC(=S)N(C)C2=O)c(C)n1-c1cccc(O)c1	?	-8%	17%	-11%	?	13µM*
COc1cc(C(=O)C(=O)N2CCN(c3ccc(C)cc3)CC2)cc2ccccc12	?	?	nt	6%	i	nt
N#CC1=C(N)Oc2c(oc(CO)cc2=O)C1c1ccccc1[N+](=O)[O-] (configuration not stated)	i	-1%	5.8µM*	5%	i	?
CCOc1ccc2nc(NC(=O)CN3CCC(n4nnc5cc(F)ccc54)CC3)sc2c1	21µM*	?	-4%	?	?	?
COc1ccc(-c2cc3nc(NCc4ccc(C)cc4C)n(C)c(=O)c3s2)cc1OC	2.6µM*	14%	nt	-2%	15µM*	nt
COc1ccc(/C=C2\SC(=S)N(CCCC(=O)N3CCOCC3)C2=O)cc1	?	-15%	?	-6%	23µM*	?
CC1CC(C)CN(C(=O)COC(=O)c2ccc3c(c2)OCO3)C1 (configuration not stated)	i	0%	-2%	2%	i	2%
CCN(c1ccccc1)S(=O)(=O)c1ccc(OC)c(NC(=O)C2CCC2)c1	nt	?	?	-11%	nt	18µM*
O=C(CN1C(=O)c2ccccc2C1=O)Nc1cccc2cccnc12	i	4%	-8%	-1%	i	4%
COC(=O)c1cc(Nc2nc3ccccc3nc2NS(=O)(=O)c2ccc(C)cc2)ccc1Cl	i	nt	nt	nt	?	nt
